According to PubChem BioAssay (NCI):
This is part of a sample that, as a whole, favours compounds with a hit. Of some 79,000 tested, about 15% had one in any assay. Values without a mark were called inactive. Calls of active or inactive are those of the source. Cut-off read from the data, not from the text of the source: active = growth inhibition above about 70%; inactive = the rest.

Experiments:
[1] = NCI Yeast Anticancer Drug Screen. Data for the rad50 strain (AID 155);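 note: 0% = growth of vehicle-only cultures of the same strain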; details: S. cerevisiae rad50 strain growth inhibition; at 50.0 µM; stronger effect = higher value
Summary of the method: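 Yeast carrying a defined DNA repair defect were exposed to test compounds, and growth was compared with vehicle-treated controls to give percent inhibition.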

[2] = NCI Yeast Anticancer Drug Screen. Data for the mec2-1 strain (AID 157); details: S. cerevisiae mec2-1 strain, at 50.0 µM, stronger effect = higher value
Summary of the method: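 Yeast mec2-1 mutant treated with compound. Readout: growth inhibition vs vehicle controls.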

[3] = NCI Yeast Anticancer Drug Screen. Data for the sgs1 mgt1 strain (AID 161);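 note: 0% = growth of cultures given vehicle only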; details: S. cerevisiae sgs1 mgt1 strain, at 50.0 µM, stronger effect = higher value
Summary of the method: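 Genetically altered yeast, compound exposure, growth inhibition relative to vehicle.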

[4] = NCI Yeast Anticancer Drug Screen. Data for the cln2 rad14 strain (AID 165);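 note: 0% = growth equal to vehicle treated cultures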; details: S. cerevisiae cln2 rad14 strain, at 50.0 µM, stronger effect = higher value
Summary of the method: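 cln2 rad14 yeast strain; compound exposure; growth inhibition read vs vehicle controls.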

[5] = NCI Yeast Anticancer Drug Screen. Data for the bub3 strain (AID 167); details: S. cerevisiae bub3 mutant strain, at 50.0 µM, stronger effect = higher value
Summary of the method: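 Compounds were applied to a genetically altered yeast strain carrying a cell-cycle control defect. Growth inhibition was scored against vehicle-treated controls.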

[6] = NCI Yeast Anticancer Drug Screen. Data for the mlh1 rad18 strain (AID 175); details: S. cerevisiae mlh1 rad18 strain growth inhibition; at 50.0 µM; stronger effect = higher value
Summary of the method: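 Yeast w/ defined DNA-repair lesions; compound exposure; growth vs vehicle controls → % inhibition.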

| SMILES | growth inhibition [1] | growth inhibition [2] | growth inhibition [3] | growth inhibition [4] | growth inhibition [5] | growth inhibition [6] |
| --- | --- | --- | --- | --- | --- | --- |
| Cc1nc2ccc(Cl)c(Cl)c2s1 | 2% | -16.3% | -3% | -26% | 6.65% | -10.4% |
| COc1cc2c(-c3cc(OC)c(OC)c(OC)c3)cc(C)[n+](C)c2cc1OC | 6.25% | -9.2% | -2.3% | -15% | -13.3% | 1.8% |
| N#CC(C#N)=CC(C#N)C#N | -10% | -4.3% | -12.2% | -65.1% | 5.1% | -11.7% |
| CCC(CO)Nc1nc2c(Cl)cc(Cl)cc2c2ccccc12 (configuration not stated) | 11.1% | 1.55% | 18.4% | -12.3% | 12% | 41.2% |
| O=C(Nc1ccccc1)c1cccc(F)c1 | -2.9% | -20.8% | -6.25% | 9.1% | -19.4% | 7.6% |
| CCOC(=O)Cn1c(=O)n(C)c(=O)c2[nH]cnc21 | 28.7% | -27.1% | 17.4% | 15.1% | 22.5% | 28.5% |
| CCOC(=O)Cn1c(=O)c2nc(SC)sc2n(CC)c1=S | -21.8% | 21.1% | -1.15% | -6.55% | 9.45% | 4% |
| CCCN=C(C)C(C)=NCCC | -18.7% | -15.1% | -15.1% | -11% | -19.4% | -11.3% |
| CC(C)NC(=O)C1CC2C=CC1C2 (configuration not stated) | 7.7% | 1.3% | 1.75% | 3.25% | -9.85% | 14.8% |
| CN(C)c1ccc(Cc2ccc(N(C)C)cc2[N+](=O)[O-])c([N+](=O)[O-])c1 | -4.35% | 11.2% | 19.9% | 6.1% | 15.3% | -1.35% |
| CCOc1ccc(/C=C\C(=O)O)cc1 | -1.9% | -19.6% | 8.5% | -5.75% | 1.25% | 1.55% |
| CCCCCCCOCC(=O)OC | 3.6% | -0.7% | 2% | -21.2% | 10.2% | 1.45% |
| Cn1c(=O)c2[nH]c(N(CCO)CCO)nc2n(C)c1=O | 7.75% | 9.95% | 23.9% | 21.9% | -2.3% | 15.1% |
| O=[N+]([O-])c1ccc(N2CCCC2)cc1 | 14.2% | -8.05% | -6.9% | 0.8% | 13.8% | -16.7% |
| O=C(O)Cc1cc(=O)[nH]n(-c2ccccc2)c1=O | 14.2% | 8.6% | -1.3% | 10% | -4.65% | 13.8% |
| CC(=O)NC(CCCCNC(=O)OCc1ccccc1)C(=O)O (configuration not stated) | -22.9% | -12.9% | -22.6% | 11.9% | -12.8% | -32.8% |
| C/C(NN(C)C)=C(\C#N)C(=O)/C=C/c1cccs1 | 25.2% | 1.75% | 38.5% | 25.9% | 18.1% | 18.8% |
| CCOC(=O)c1ccc(N2C(=S)N(C(=O)c3ccccc3)C(=Nc3ccccc3)C2=Nc2ccccc2)cc1 | 11.2% | 3.15% | 5.25% | 1.35% | 3.85% | -37.4% |
| CCC(c1ccc(OC)cc1)c1cc2c(cc1OCCO)OCO2 (configuration not stated) | 70.9% (active) | 66.3% | 81.7% (active) | 67.7% | 58.1% | 96.3% (active) |
| CCOC(=O)c1ccc(N=c2sc3ccccc3nc2Nc2ccc(C(=O)OCC)cc2)cc1 | 2.75% | -3.95% | -2.05% | 34% | 2.3% | 10.9% |
| CCOC(=O)CC(=O)C(=O)NNC1=NCCN1 | 7.15% | 11.6% | 23.6% | 2.45% | 13.3% | 15.2% |

| SMILES | growth inhibition [1] | growth inhibition [2] | growth inhibition [3] | growth inhibition [4] | growth inhibition [5] | growth inhibition [6] |
| --- | --- | --- | --- | --- | --- | --- |
| COC(=O)c1ccccc1N(C)C(=O)c1cc(OC)c(OC)c(OC)c1 | -27.4% | -37% | -5.75% | -11.1% | -19.4% | -8.85% |
| COc1ccc(C(=O)CCc2cccc(NC(=O)CCCl)c2)cc1 | -17.6% | 6.2% | 6.45% | -9.1% | -6.85% | -11.8% |
| Cn1c(COc2ccc(/C=N\N3CCN(/N=C\c4ccc(OCc5c[n+]6ccccc6n5C)cc4)CC3)cc2)c[n+]2ccccc12 | -15.8% | 11.8% | 29.6% | 25.7% | -5.95% | 44% |
| Nc1ccc(S(=O)(=O)Nc2nccs2)cc1 | -0.6% | -17.2% | -3.7% | 6.05% | -1.85% | -3.4% |
| Cc1ccc(-c2nc(C)c(C(=O)Nc3ccc(Cl)cc3)s2)cc1 | -36.6% | -25.4% | -59.4% | 2.85% | -12.3% | -65.9% |
| O=C1NNC2(C(=O)N1)c1ccccc1-c1ccccc12 | 8.5% | -19.5% | 28.1% | 24.9% | 1.65% | 15.2% |
| CCOC(=N)CC(=O)Nc1ccccc1 | 4.45% | 1.1% | 1.65% | -1.6% | 3.6% | 2.35% |
| O=S(=O)(O)c1ccc(N/N=C/c2ccccc2)cc1 | -9.45% | 12.7% | 12.1% | 5.3% | -10.2% | 14.3% |
| C1=C(c2ccccc2)CCCC1 | 17.1% | 3.55% | 4.2% | 14.4% | -9.4% | 4.45% |
| OCC[N+]1(CCO)CCOCC1 | 7.7% | -2.9% | -0.05% | -15.1% | 5.9% | 6.2% |
| Cc1cc2ncn(C3OC(CO)C(O)C3O)c2cc1C (configuration not stated) | -2.7% | 8.35% | -8.25% | 21.5% | -8.2% | 2.65% |
| C[C@]12CC[C@@H]3c4ccc(OP(=O)(O)O)cc4CC[C@H]3[C@@H]1CCC2=O | -7% | 4.9% | -22.7% | -23.9% | -24.6% | -14.1% |
| CCc1cn(O)c(C)cc1=N | 25.3% | 11.1% | 6.15% | 5.8% | 12% | 21.1% |
| O=C(Nc1ccc(Cl)c([N+](=O)[O-])c1)Oc1ccc2ccccc2c1 | 14.6% | 3% | 8.15% | 11.9% | 23.4% | 10.7% |
| COc1ccc(CCN/C=C(\C)C(=O)c2ccc(F)cc2)cc1OC | 11.2% | -4.6% | -13.6% | -29.2% | -13.9% | -4.5% |
| O=C(COc1ccc(Cl)cc1)Nc1ccccc1Br | 11% | 12.1% | 7.35% | 9% | 33.7% | -4.55% |
| CCC(=O)C1CCCCN1 (configuration not stated) | 10.7% | 17.1% | -11.1% | -48.4% | -3.15% | 3% |
| CSc1nc(N(C)C)c2[nH]c(C)nc2n1 | 7.2% | 9.5% | -6.55% | 36.6% | 10.6% | 31.6% |
| CNC(=S)N/N=C(C)\C=N/Nc1ccc(Br)cc1 | 46.4% | 14.1% | 34.7% | -18.9% | 21.2% | 25.9% |
| CCOP(=O)(OCC)/C(C#N)=C/c1cnc(-c2ccccc2)[nH]1 | -38% | -4.85% | -32.8% | 16.1% | 13.4% | -34% |
| O=S(=O)(/N=c1/ccc(NS(=O)(=O)c2ccccc2)cn1O)c1ccccc1 | 25.5% | 3.8% | 18.1% | -23% | 10.6% | 14.6% |
